HEK293 cAMP ctrl: qHTS Assay for Agonists of the Thyroid Stimulating Hormone Receptor: Activators of Intracellular cAMP Concentrations in Parental HEK 293 | parental HEK293 CNG cAMP sensor, membrane potential fluorescence | Potency, µM (titrated, usually from 57.1 µM), without a hit: at the top dose activation, actives largely listed as activators | actives 2.5% (n = 73,000) | AID 938, 2007; further: potency means the concentration at half of the fitted maximal effect; % of control where 0% means no effect; nearly all actives have a fitted effect of over 55% in size
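Counterscreen for endogenous-receptor signalling: CNG-channel HEK 293 cells report cAMP rise by membrane depolarization. After 60 min dye equilibration with 100 uM RO 20-1724, compounds incubated 30 min before bottom-read fluorescence at 590 nm.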
TSHR ag: qHTS Assay for Agonists of the Thyroid Stimulating Hormone Receptor; HEK293-CNG-TSHR cells (CNG channel as cAMP sensor), membrane potential dye, cAMP; Potency, µM (top dose mostly 57.1 µM), inactives show top-dose activation, actives largely listed as activators; actives 0.48% (n = 73,000); active means well fitted activation curve with a large enough effect in the main read-out, with a control signal flat, not every such curve was filed as active; inconclusive means small, poorly fitted or top-dose-only effect, or a change in a side signal; inactive means no such curve, though single readings can be large or run the other way; % of control where 0% means no effect;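 further: the control signal comes from parental cells without the receptor; potency means the concentration at half of the fitted maximal effect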
Target sequence (P16473 whole entry, looked up): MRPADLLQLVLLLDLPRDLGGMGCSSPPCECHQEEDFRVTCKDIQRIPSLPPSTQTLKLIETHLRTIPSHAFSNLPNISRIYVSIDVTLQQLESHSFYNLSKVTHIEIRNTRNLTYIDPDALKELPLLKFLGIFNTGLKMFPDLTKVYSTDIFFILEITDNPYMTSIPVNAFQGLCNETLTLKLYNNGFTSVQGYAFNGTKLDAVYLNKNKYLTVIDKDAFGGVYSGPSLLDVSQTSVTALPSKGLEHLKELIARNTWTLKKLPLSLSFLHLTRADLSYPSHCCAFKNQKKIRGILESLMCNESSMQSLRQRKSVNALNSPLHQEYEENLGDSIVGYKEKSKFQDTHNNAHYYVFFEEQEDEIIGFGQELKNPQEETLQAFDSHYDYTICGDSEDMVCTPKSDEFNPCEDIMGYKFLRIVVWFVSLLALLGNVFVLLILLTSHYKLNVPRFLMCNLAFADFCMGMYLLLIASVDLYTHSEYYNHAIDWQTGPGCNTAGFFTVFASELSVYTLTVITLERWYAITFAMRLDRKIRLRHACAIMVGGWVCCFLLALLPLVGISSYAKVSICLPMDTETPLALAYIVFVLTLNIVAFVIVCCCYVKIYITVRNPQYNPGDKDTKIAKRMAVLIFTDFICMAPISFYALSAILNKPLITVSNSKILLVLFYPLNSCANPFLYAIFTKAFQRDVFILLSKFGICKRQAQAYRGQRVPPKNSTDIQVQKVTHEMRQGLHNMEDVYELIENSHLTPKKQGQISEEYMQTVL
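HEK 293 cells stably expressing TSHR and a modified CNG channel, with CNG-only parental cells as counterscreen, were preloaded 60 min at room temperature with membrane potential dye containing 100 uM RO 20-1724. Compound exposure was 30 min, and depolarization was read as fluorescence at 590 nm.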
UbGFP stabilizer: Ubiquitin-GFP Assay; Ubiquitin-GFP reporter cells, proteasome inhibition, GFP fluorescence; response scale: untreated = 0%, 10 µM MG-132 = 100%; Potency, µM (top dose mostly 45.9 µM), for inactives: at the highest dose activation (GFP accumulation), hits mostly activators; 67,000 tested, under 10 active; AID 526, 2006; active means well fitted activation curve with a large enough effect, not every such curve was filed as active; inconclusive means small, poorly fitted or top-dose-only effect, or another doubt; inactive means no such curve, though single readings can be large or run the other way; further: potency means the concentration at half of the fitted maximal effect
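U2OS cells expressing ubiquitin(G76V)-GFP, seeded overnight in 0.5% FBS medium, then treated 4 hr at 37 C across 46 uM to 2.9 nM. GFP-positive cells counted by laser cytometry (488 ex/515 em); %activity scaled between basal and 10 uM MG-132.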
GFP derepression: qHTS Assay for Epigenetic Modulators | Potency, µM (highest dose often 46.1 µM), without a hit: at the highest dose GFP derepression (activation) | actives 0.09% (n = 68,000) | mouse C127i GFP locus derepression, cytometry, 30 h | AID 597, 2007; further: % of control where 0% means no effect
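Read-out is the number of GFP-positive cells, scored as fluorescent objects 20 to 120 um wide, reflecting derepression of a silenced CMV-GFP reporter in murine C127i cells after 30 h compound exposure at 37 C.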
HBB splicing: qHTS Assay for Modulators of Hemoglobin Beta Chain Splicing. HBB splicing reporter cell assay, activation; EGFP reporter with mutant IVS2-654 intron; response scale: normalised to 500 nM splice-correcting PNA. Potency, µM (series often up to 46.1 µM), without a hit: at the highest dose activation, actives largely listed as activators. actives 0.06% (n = 65,000). AID 925, 2007; further: potency means the concentration at half of the fitted maximal effect; 0% is about no effect
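Compounds were applied for 2 days to HeLa EGFP-654 cells, 500/well in Optimem with 2% FCS. The reporter's EGFP is disrupted by mis-splicing of beta-globin intron IVS2-654. Readout: summed well GFP fluorescence from 488 nm laser scanning; reference was 500 nM antisense […] 654 PNA.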
An asterisk follows results filed as active; ? = inconclusive; . = no result shown; [ ] = dose if it differs, or a comment. Only some compounds are listed: those with a hit (about 3% of all), similar ones and a draw of the others. Unless noted, the call rests on the fitted dose curve; in most records, active means well fitted curve in the direction sought with a large enough effect; inconclusive means small, poorly fitted or top-dose-only effect, or another doubt; inactive means no such curve, though single readings can be large; an effect the other way counts as inactive or inconclusive.

SMILES	HEK293 cAMP ctrl	TSHR ag	UbGFP stabilizer	GFP derepression	HBB splicing
CCN(CC)C(c1ccc(C)cc1)c1nnnn1C1CCCCC1 (stereo not given)	16µM*	?	-3%	-3%	-1%
COC(=O)c1cn(C(=O)c2ccco2)c2ccccc12	-2%	3%	0%	2%	1%[9.22 µM]
COc1ccccc1-c1nc(N(C)Cc2ccco2)c2ccccc2n1	25µM*	?	12%	-5%[9.22 µM]	-2%
COC(=O)c1cc(CSc2nc3ccc(C)cc3[nH]2)oc1C	20µM*	?	3%	3%	3%[1.84 µM]
O=C(O)COc1ccc(Br)cc1/C=N/O	?	?	13%[9.17 µM]	2%	-3%[0.0738 µM]
COc1ccc(-c2noc(CSc3nc4ccccc4c(=O)n3-c3ccccc3)n2)cc1OC	18%	26%	5%	2%	-1%
Cc1occc1-c1nnc(SCC(=O)c2ccc(F)cc2)n1Cc1ccco1	-1%	4%	-1%	-2%	0%[57.5 µM]
CN(C)c1ccc(-c2ccc3ncnc(N(C)Cc4ccco4)c3c2)cc1	?	?	-4%	-5%[9.22 µM]	0%
COc1cc(C2N(c3cccc(Cl)c3)C(=O)C3CCCN32)cc(OC)c1OC (stereo not given)	18%	-4%	-10%	-3%	1%
CCCCNc1nc(C)nc2c1nc(-c1ccccc1)n2CCN1CCCCC1	13µM*	?	-5%	.	-1%
COc1cccc(C2C=C(c3ccc(Br)s3)Nc3ncnn32)c1OC (stereo not given)	14%	20µM*	-5%	2%	1%
CC1(C)[C@@H]2CC[C@@](C)(C2)[C@H]1OC(=O)c1ccccc1C(=O)O	0%[11.4 µM]	6%[11.4 µM]	1%[9.17 µM]	-1%[9.22 µM]	2%[9.22 µM]
c1cncc(CNc2ncnc3ccc(-c4ccoc4)cc23)c1	-2%	2%	-5%	-4%[9.22 µM]	0%
O=C(CSc1nnc(-c2cnccn2)n1Cc1ccco1)c1ccc2ccccc2c1	?	?	-2%	0%	-2%[57.5 µM]
Cc1ccc2cc(CN(Cc3ccco3)C(=O)C3CCCCC3)c(=O)[nH]c2c1C	20µM*	?	1%	1%	.
COc1ccc2oc(C(=O)OCC(=O)c3ccc4c(c3)OCCO4)c(C)c2c1	20µM*	?	-3%	0%	2%
Cc1cc(C(=O)CSc2nnnn2C)c(C)n1-c1ccc2c(c1)OCCO2	?	?	3%	-1%	-1%
CCOC(=O)c1oc2ccc(S(=O)(=O)N3CCC(C)CC3)cc2c1C	25µM*	?	1%	0%	0%[57.5 µM]
CCC(=O)N(Cc1cc2cc(OC)ccc2[nH]c1=O)c1ccc(C)cc1C	32µM*	?	-1%	1%	.
O=C1CC(N2CCN(C3CCc4ccccc4C3)CC2)C(=O)N1c1ccccc1 (stereo not given)	25µM*	?	-13%	-4%	1%
CC(C)CC(c1nnnn1Cc1ccco1)N1CCN(c2cccc(Cl)c2)CC1 (stereo not given)	10µM*	?	-4%	-4%	0%[57.5 µM]
COc1ccc(OC)c(C2OCCC=CC2C)c1 (stereo not given)	0%[11.4 µM]	2%[11.4 µM]	.	.	2%[9.22 µM]
O=C(O)[C@@H]1CCCN1Cc1ccc2c(c1)OCO2	2%[11.4 µM]	-3%[11.4 µM]	-9%[9.17 µM]	-3%[9.22 µM]	1%[9.22 µM]
O=C(Nc1ccc(CN2CCOCC2)cc1)c1ccc(-c2ccc(Br)cc2)o1	25µM*	?	1%	9%	0%
CCN(CC)CCCCNC(=O)c1ccc(Cc2nc3ccccc3[nH]2)cc1	-6%	-3%	.	.	.
CC(Oc1ccc(Br)cc1)C(=O)NCc1cccnc1 (stereo not given)	-6%	0%	.	.	.
COc1ccc2nc3c(c(-c4ccccc4)c2c1)CCC3	25µM*	?	.	.	-1%
CC(=O)Oc1ccc(/C=C\C(=O)C[C@@H]2O[C@@H](Oc3cc(OC(C)=O)c4c(c3)O[C@@H](c3ccc(OC(C)=O)cc3)CC4=O)[C@H](OC(C)=O)[C@H](OC(C)=O)[C@@H]2OC(C)=O)cc1	-5%	-5%	-3%	-5%[9.22 µM]	.

Source: PubChem BioAssay
